Screens deposited in PubChem by several laboratories.
GRK2 aptamer HTS = compounds blocking aptamer binding on GRK2 – biochemical, human GRK2, bead flow cytometry, HTS, primary screen. Beta-adrenergic receptor kinase 1 (Homo sapiens), P25098. FAM-aptamer displacement from GRK2. inhibition of aptamer binding, % at 10 µM. actives 0.59% (n = 330,000). AID 488847, 2010;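 active = inhibition of aptamer binding above 40%, roughly 3 SD of noise, on plates passing a quality check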;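 note: median bead fluorescence of bound FAM aptamer so fluorescent compounds give negative values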
PP1 inh = PP1-alpha phosphatase inhibitors, primary screen, counter-screen for PP5 inhibitor project, biochemical, fluorescence, OMFP substrate, single point; inhibition, % at 6.7 µM; AID 2235, 2010; purified PP1alpha; actives 0.9% (n = 320,000);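 active = inhibition above the mean inhibition of all tested compounds plus 3 SD, computed separately for each screening campaign, cut at about 15% in these data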
Target sequence (P62136 whole entry, looked up): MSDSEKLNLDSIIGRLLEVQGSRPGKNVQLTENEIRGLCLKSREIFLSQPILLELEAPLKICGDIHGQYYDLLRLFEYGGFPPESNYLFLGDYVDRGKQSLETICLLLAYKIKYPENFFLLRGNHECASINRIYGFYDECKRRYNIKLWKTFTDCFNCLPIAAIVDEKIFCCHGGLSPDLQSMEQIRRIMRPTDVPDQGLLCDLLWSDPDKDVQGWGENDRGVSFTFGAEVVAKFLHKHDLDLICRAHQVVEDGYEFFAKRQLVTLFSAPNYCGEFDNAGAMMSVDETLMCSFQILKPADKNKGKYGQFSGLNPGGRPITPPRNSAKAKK
NadD block = inhibitors of S. aureus NadD, primary screen, biochemical, colorimetric, uHTS; inhibition, % at 20 µM; actives 0.78% (n = 360,000); purified NadD enzyme, colorimetric absorbance read-out; in the data active = inhibition above about 26%
B2AR ag = beta2AR agonists driving receptor internalization, primary screen, cell-based, FAP fluorogen, flow cytometry | response, % (test concentration not listed) | Beta-2 adrenergic receptor (Homo sapiens), P07550 | actives 0.43% (n = 340,000) | AID 504454, 2011 | Am2.2-beta2AR cells;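 active = response above a set limit, near 3 SD of response in nonfluorescent compounds, cut at about 42% in these data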
Exocytosis inh = LAMP-1 surface exposure blockers, TALL-104 cells – cell-based, flow cytometry, MLPCN library, primary screen; TALL-104 LAMP-1 surface exposure; cells stimulated with thapsigargin and PMA; inhibition, % at 10 µM; actives 0.66% (n = 360,000);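 active = inhibition above about 55%, limit read from the data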
Active calls of the source: *. Only some compounds are listed: those with a hit (about 2.9% of all), similar ones and a draw of the others.

Cc1ccc2c(c1)CO[C@]21O[C@H](CCO)C[C@H](O)[C@H]1O was read as NadD block -0.6 and Exocytosis inh 2.3.
Screening CCC(=O)OCCNc1cc(Sc2nc3ccccc3[nH]2)c2nonc2c1[N+](=O)[O-] returned GRK2 aptamer HTS 0.0, PP1 inh -1.7, NadD block 3.4, B2AR ag 77.9* and Exocytosis inh 41.0.
Screening CCOC(=O)c1c(C)oc2c(F)c(F)c(F)c(F)c2c1=O returned GRK2 aptamer HTS 2.0, PP1 inh 0.5, NadD block -0.7, B2AR ag 43.1* and Exocytosis inh 46.0.
CN1CCc2c(sc(/N=C/c3cc(Cl)ccc3O)c2C#N)C1 was read as GRK2 aptamer HTS 0.0, PP1 inh -1.6, NadD block 1.6, B2AR ag 22.1 and Exocytosis inh 0.8.
For CC(NC(=O)Cn1ncc(Cl)c(Cl)c1=O)C12CC3CC(CC(C3)C1)C2 (configuration not stated) the results were GRK2 aptamer HTS 2.0, PP1 inh 2.5, NadD block 8.3, B2AR ag 112.3* and Exocytosis inh 0.2.
For O=C(/C=C/c1ccccc1F)c1cccc([N+](=O)[O-])c1 the results were GRK2 aptamer HTS 0.0, PP1 inh 1.9, NadD block 2.3, B2AR ag 7.2 and Exocytosis inh 85.4*.
`Cc1ccc(C(=O)C2=C(O)C(=O)N(Cc3cccnc3)C2c2ccc(OC(C)C)cc2)o1` (configuration not stated) gave GRK2 aptamer HTS 5.0, PP1 inh 19.9*, NadD block 10.9, B2AR ag 3.8 and Exocytosis inh 1.2.
`Cc1cc(C(=O)Nc2ccncc2)ccc1[N+](=O)[O-]` gave GRK2 aptamer HTS 1.0, PP1 inh 2.0, NadD block -1.6, B2AR ag 13.4 and Exocytosis inh -3.7.
Screening O=C(CCn1nnc2ccccc21)Nc1nnc(-c2ccccc2F)s1 returned GRK2 aptamer HTS 0.0, PP1 inh 16.7*, NadD block -6.6, B2AR ag 1.2 and Exocytosis inh -0.3.
For Cc1cccc(C)c1Nc1nnc(SCC(=O)c2ccc3c(c2)NC(=O)CO3)s1 the results were GRK2 aptamer HTS 0.0, PP1 inh 1.7, NadD block 5.9, B2AR ag 0.2 and Exocytosis inh -5.4.
`CCCN(CCC)CC(O)Cn1cc(/C=C/C(=O)c2ccccc2)c2ccccc21` (configuration not stated) gave NadD block 5.1, B2AR ag 19.0 and Exocytosis inh 92.3*.
Screening NS(=O)(=O)c1ccc(NC(=O)c2cc(-c3cccs3)nc3ccccc23)cc1 returned GRK2 aptamer HTS 13.0, PP1 inh 8.1, NadD block 2.9, B2AR ag -5.1 and Exocytosis inh -6.8.
COC(=O)c1ccc(C2Nc3ccc(/C(C)=N/NC(=O)C(OC)c4ccccc4)cc3C3C=CCC32)cc1 (configuration not stated) was read as GRK2 aptamer HTS 0.0, PP1 inh 20.6*, NadD block 25.2, B2AR ag 14.8 and Exocytosis inh -6.7.
S=C(Nc1ccccc1)NC1CCN(Cc2ccccc2)CC1 was read as GRK2 aptamer HTS 1.0, PP1 inh -3.1, NadD block -5.0, B2AR ag -12.9 and Exocytosis inh -5.5.
Cc1ccc(CCP(=O)(O)CN2CCOCC2)cn1 was read as GRK2 aptamer HTS 2.0, PP1 inh 0.5, NadD block -0.6, B2AR ag -6.0 and Exocytosis inh 7.4.
For O=[N+]([O-])c1c(NCCCO)cc(Sc2nc3ccccc3s2)c2nonc12 the results were GRK2 aptamer HTS 2.0, PP1 inh 4.1, NadD block 9.0, B2AR ag 96.1* and Exocytosis inh 40.0.
CC(C)(C)OC(=O)NCc1ccc(NC(=O)c2nc[nH]c2C(=O)NCCCCNC(=O)c2[nH]cnc2C(=O)Nc2ccc(CNC(=O)OC(C)(C)C)cc2)cc1 was read as GRK2 aptamer HTS 3.0, NadD block 23.7, B2AR ag 23.2 and Exocytosis inh -3.2.
Fc1ccc(-c2nc3c4ccccc4ccn3c2Cc2ccccc2C(F)(F)F)cc1 was read as NadD block 9.5 and Exocytosis inh -2.8.
COc1ccc(OC)c(NC(=O)COC(=O)CN(C)S(=O)(=O)c2ccc(C)cc2)c1 was read as GRK2 aptamer HTS 100.0*, PP1 inh -6.0, NadD block -4.7, B2AR ag 15.1 and Exocytosis inh 4.0.
`O=C(c1ccc(S(=O)(=O)N2CCCCCC2)cc1)N1CCN(c2ccccc2)CC1` gave GRK2 aptamer HTS 4.0, PP1 inh -1.6, NadD block -17.3, B2AR ag -1.0 and Exocytosis inh -3.5.
`COc1ccccc1N=NNc1ccccc1OC` gave NadD block -5.2 and Exocytosis inh 0.4.
Screening O=S(=O)(c1cnc(Cl)c(Br)c1)N1CCN(c2ncccn2)CC1 returned GRK2 aptamer HTS 0.0, PP1 inh -1.1, NadD block 0.0, B2AR ag -5.2 and Exocytosis inh 2.7.
For CCOC(=O)c1ccc(CC2SC(N)=NC2=O)cc1 (configuration not stated) the results were GRK2 aptamer HTS 0.0, PP1 inh -0.8, NadD block -5.0, B2AR ag 1.7 and Exocytosis inh 4.6.
For COc1cc(/C=C2\SC(=S)N(CCC(=O)Nc3cccc(O)c3)C2=O)cc(OC)c1OC the results were GRK2 aptamer HTS 3.0, PP1 inh 6.4, NadD block 22.8, B2AR ag 31.1 and Exocytosis inh 85.2*.
CCOC(=O)/C=C(\C)Sc1cc(O)c2ccccc2c1O was read as NadD block 15.9, B2AR ag 45.9* and Exocytosis inh -0.8.
O=[N+]([O-])c1ccc(/C=N/N=C/c2ccc([N+](=O)[O-])o2)o1 was read as NadD block -4.2, B2AR ag -23.2 and Exocytosis inh 62.6*.
For C=CCOC(=O)c1cc(-c2ccc(/C=C3\C(=O)NC(=O)C(C#N)=C3C)o2)ccc1Cl the results were NadD block 69.1*, B2AR ag 0.2 and Exocytosis inh -1.0.
`CCCCC[n+]1cccc2c3ccccc3ccc21` gave GRK2 aptamer HTS 1.0, PP1 inh -5.4, NadD block 23.0, B2AR ag -0.7 and Exocytosis inh 0.1.
For CC1CCN(S(=O)(=O)c2ccc3c(c2)N(CC(=O)NCCN2C(C)CCCC2C)C(=O)CS3)CC1 (configuration not stated) the results were GRK2 aptamer HTS 0.0, PP1 inh -1.7, NadD block -6.9, B2AR ag 0.4 and Exocytosis inh -0.9.
Screening Oc1ccc(C[C@H]2CN([C@@H](Cc3ccccc3)CN3CCC[C@@H]3CN3C(=S)NC[C@@H]3Cc3ccccc3)C(=S)N2CC2CCCCC2)cc1 returned NadD block 21.7 and Exocytosis inh 27.8.
`O=C(N/N=C/c1ccc([N+](=O)[O-])o1)c1cc(-c2ccncc2)nc2ccccc12` gave GRK2 aptamer HTS 3.0, PP1 inh 3.9, NadD block 16.7, B2AR ag 23.6 and Exocytosis inh 1.8.
